High-throughput results (PubChem BioAssay)
This is a sample that favours compounds with a hit; in the whole collection about 4.6% have one here.
TRHR PAM – allosteric enhancers of human TRH receptor. TRHR cells, fluo-8 calcium fluorescence, EC20 TRH enhancement. enhancement, % at 2 µM. 0.66% of 360,000 active. AID 493056; in the data active = enhancement above about 30%
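Enhancer read-out: after compound pinning and an initial kinetic agonist-mode read, an EC20 of TRH (10 nM final) was injected and fluo-8 calcium signal (Ex 480/Em 530) followed at 1 s/cycle for 100 cycles in TRHR-expressing cells.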
D1 ag – activates the human D1 dopamine receptor | activation, % at 2 µM | HEK293 T-REx D1 cells, calcium flux, agonist mode | P21728 | AID 504660 | 1% of 360,000 active
Target sequence (P21728 whole entry, looked up): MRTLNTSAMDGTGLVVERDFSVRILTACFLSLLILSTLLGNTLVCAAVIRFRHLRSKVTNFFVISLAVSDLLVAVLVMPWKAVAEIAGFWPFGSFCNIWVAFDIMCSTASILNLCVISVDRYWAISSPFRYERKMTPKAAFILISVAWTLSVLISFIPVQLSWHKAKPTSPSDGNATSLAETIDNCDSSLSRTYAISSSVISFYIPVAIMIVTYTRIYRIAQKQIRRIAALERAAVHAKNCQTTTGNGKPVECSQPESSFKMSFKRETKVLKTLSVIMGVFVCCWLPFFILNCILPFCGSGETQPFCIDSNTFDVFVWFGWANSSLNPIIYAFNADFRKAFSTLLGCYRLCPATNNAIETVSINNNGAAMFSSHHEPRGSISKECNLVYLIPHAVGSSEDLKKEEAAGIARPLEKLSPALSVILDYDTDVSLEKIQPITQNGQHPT
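Inducible HEK293 T-REx D1 cells, force-coupled to calcium signalling, were plated at 4000 cells/well with tetracycline and held overnight at 30 C. After no-wash calcium dye loading, compound-evoked calcium rise over 180 s flagged agonists.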
D1 potentiator – potentiators of human D1 dopamine receptor. HEK293 TREx D1 cells, calcium flux, dopamine EC20 potentiation. potentiation, % at 10 µM. AID 504651. 0.036% of 360,000 active; in the data active = potentiation above about 30%
TRHR ag – activates the human TRH receptor | TRHR cells, calcium flux fluo-8, FDSS agonist mode | 0.18% of 360,000 active | activation, % at 2 µM
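Read-out: compound-evoked intracellular calcium rise in TRHR cells, fluo-8 dye, kinetic FDSS fluorescence at 1 s/cycle following a 10-cycle baseline. Cells cultured overnight before dye loading (30 min–1.5 h, RT).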
D1 antag – human D1 dopamine receptor antagonism; activity change, negative = inhibition, % at 10 µM; AID 504652; 3.2% of 360,000 active; HEK293 TREx D1 cells, calcium flux, dopamine EC80; hits give low values; in the data active = activity change below about -30%
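Kinetic fluorescence of a calcium dye serves as the read-out. D1-expressing Hek293 Trex cells, induced overnight at 30 C, are exposed to compound for 180 s before an EC80 dopamine addition, then read 180 s further.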
Numbers stand for hits; – = inactive; · = not tested or not shown; ! = a repeat was not active. Cut-off read from the data, not from the text of the source, unless noted: active = activation above about 30%; inactive = the rest.

SMILES | TRHR PAM | D1 ag | D1 potentiator | TRHR ag | D1 antag
CCOC(=O)C1(CCc2ccccc2)CCN(Cc2csc(C(C)=O)c2)CC1 | – | – | – | – | –
CCOc1cccc(CNC2CN3CCC2CC3)c1 (stereo not drawn) | – | – | – | – | -51
NC(=O)c1cn(C2OC(CO)C(O)C2O)c2ncnc(N)c12 (stereo not drawn) | – | – | – | – | –
Cc1ccccc1CN1C(=O)C(C)N=C(c2ccccc2)c2ccccc21 (stereo not drawn) | – | – | – | – | –
CCOC(=O)c1cc(CC)sc1/N=C/C1C(=O)NC(=S)NC1=O | 33 | – | – | – | –
Cc1ccc(-n2c(/C=C/c3ccccc3)nc3ccccc3c2=O)cc1C | – | – | – | – | –
COC(=O)C1=C(c2cccc3c2S(=O)(=O)c2ccccc2-3)C[C@@H]2CC[C@H]1N2C(=O)N1CCc2cc(OC)c(OC)cc2C1 | – | – | – | – | -48
CC1=NCCc2c1[nH]c1cc(O)ccc21 | – | 405.4 | – | – | –
COc1ccc(N2C(=O)NC(=O)/C(=C\c3cn(C)c4ccccc34)C2=O)cc1 | – | 54.5 | – | – | –
CSc1ncc(C(=O)Nc2ccc(Cl)cc2C(=O)c2ccccc2)c(C)n1 | – | – | – | – | –
C=CCN1C(=O)/C(=C/c2cccs2)C(=O)NC1=S | – | – | – | – | –
CCc1ccc(-n2nc(C)c3c2NC(=O)CSC3c2ccc(OC)cc2OC)cc1 (stereo not drawn) | – | – | – | – | –
COC(=O)C1=C(c2ccc(F)cc2OCc2ccccc2)C[C@@H]2CC[C@H]1N2C(=O)NCCOc1ccc(OC)cc1 | – | – | – | – | –
CCOC(=O)C1(CCc2ccccc2)CCN(Cc2cccc3c2OCO3)CC1 | – | – | – | – | -42
COc1ccccc1CCNCc1ccc(OC)c(OC)c1OC | 39 | – | – | – | –
O=C(CN1C(=O)CN=C(c2ccccc2)c2ccccc21)Nc1cccc(C(F)(F)F)c1 | – | – | – | – | –
CCC(C(=O)Nc1ccccc1F)N1C(=O)CN=C(c2ccccc2)c2ccccc21 (stereo not drawn) | – | – | – | – | –
CNC(C)Cc1ccccc1Sc1ccc(O)cc1 (stereo not drawn) | – | – | – | – | -59
COc1ccc(C)cc1NC(=O)c1cccn(Cc2cccc([N+](=O)[O-])c2)c1=O | – | – | – | – | ·
Cc1cccc(Cn2cccc(C(=O)Nc3nc4ccccc4s3)c2=O)c1 | – | – | – | – | ·
Cc1c(O)ccc(C(=O)CN2CC(C)OC(C)C2)c1O (stereo not drawn) | – | – | – | – | -40
COc1cc(/C=C/C(=O)c2c(O)n(CCc3ccccc3)c(=O)[nH]c2=O)ccc1O | – | 42 | – | – | –
c1cnc2c(c1)ncn2C1CCNCC1 | – | – | – | – | –
CC(Cc1ccc(O)cc1)NCC(O)c1cc(O)cc(O)c1 (stereo not drawn) | – | · | · | – | -31
CCOc1ccc(CN(CCc2ccc3c(c2)OCO3)Cc2cc(OC)ccc2O)cc1 | – | – | – | – | –
SMILES | TRHR PAM | D1 ag | D1 potentiator | TRHR ag | D1 antag
Cc1cccc(-c2nn3c(=O)cc(CN4CCN(C(=O)COc5ccc(Cl)cc5)CC4)nc3s2)c1 | – | – | – | – | –
COc1cc2[nH]c(=S)n(-c3ccccc3)c(=O)c2cc1OC | – | – | – | – | –
C[N+]1(CC2COC(c3ccco3)O2)CCCCC1 (stereo not drawn) | – | – | – | – | -33
COc1ccc(-c2nn3c(=O)cc(CN4CCN(C(=O)COc5ccc(F)cc5)CC4)nc3s2)cc1 | – | – | – | – | –
CCNC(=O)NC(=O)C(C)OC(=O)c1c(C)nn(Cc2ccccc2Cl)c1Cl (stereo not drawn) | – | – | – | – | -35
Cc1ccc(Cn2cccc(C(=O)Nc3nc4ccc(C)cc4s3)c2=O)cc1 | – | – | – | – | ·
CN1CCN(c2ccc(S(C)(=O)=O)cc2[N+](=O)[O-])CC1 | – | – | – | – | –
COC(=O)C(O)(c1ccc(NC(=S)NC(=O)c2ccc(Cl)cc2Cl)cc1)C(F)(F)F (stereo not drawn) | – | 31 | – | – | -32
COC(=O)C1=C(c2ccccc2OCc2ccccc2)C[C@@H]2CC[C@H]1N2C(=O)NCCOc1ccc(OC)cc1 | – | – | – | – | -38
COc1cc2c(cc1OC)CN(c1ccc([N+](=O)[O-])c(C(F)(F)F)c1)CC2 | 37 | – | – | – | –
Cc1ccc(C(C)C)c(OCC(=O)N2CCN(CCc3ccncc3)CC2)c1 | – | – | – | – | –
COc1ccc(CCNCc2ccc(C)s2)cc1OC | – | – | – | – | –
O=C1NC(=O)C(=Cc2ccc(Oc3ccc([N+](=O)[O-])cc3)cc2)C(=O)N1 | – | – | – | – | -35.9
OC(CN1CC=C(c2ccccc2)CC1)c1ccccc1 (stereo not drawn) | 35.1 | – | – | – | –
COC(=O)C1=C(c2cccc(OCc3ccccc3)c2)C[C@@H]2CC[C@H]1N2C(=O)NCc1ccccc1C(F)(F)F | 34 | – | – | – | –
OC(CN1CCC(c2c[nH]c3ccccc23)CC1)C(F)(F)F (stereo not drawn) | – | – | – | – | -40.8
CN1C[C@H](CO)C[C@@H]2c3cccc4[nH]cc(c34)C[C@H]21 | – | – | – | – | -42
CC(c1ccc(F)cc1)n1cc(C(=O)NCc2ccc3c(c2)OCO3)nn1 (stereo not drawn) | – | 31 | – | – | –
C[C@H]1CCC/C=C/C2C[C@H](O)CC2[C@H](O)/C=C/C(=O)O1 (stereo partly drawn) | – | – | – | – | -41
COc1ccc(N2C(=O)/C(=C/c3ccc(N(C)C)o3)C(=O)NC2=S)cc1 | – | 35.4 | – | – | –
CCN1CCN(Cc2ccc(OC(F)(F)F)cc2)CC1 | – | – | – | – | -33.6
Cc1ccc(OCC(=O)Nc2ccc(Cl)cc2C(=O)c2ccccc2)cc1C | – | – | – | – | –
Cn1c(O)c(/C=C/C=Nc2ccccc2)c(=O)n(C)c1=O | – | – | – | – | –
Cc1cccc(NC(=O)Cn2cc(C(=O)c3ccccc3)c3ccccc32)c1 | – | – | – | – | –
COC(=O)C(O)(c1ccc(N=Cc2ccccc2O)c(C)c1)C(F)(F)F (stereo not drawn) | – | – | – | – | –
CCOC(=O)C1(CCc2ccccc2)CCN(Cc2cccc3cnccc23)CC1 | – | – | – | – | -45
